Holding throughout (format): functional
Assay [1] concerns Plasmodium falciparum. The assay is described as follows: GSK_TCMDC: Inhibition of Plasmodium falciparum 3D7 in whole red blood cells, using parasite LDH activity as an index of growth. Test compounds present at 2uM.
Assay [2] relates to Plasmodium falciparum. Briefly: GSK_TCMDC: Inhibition of Plasmodium falciparum Dd2 in whole red blood cells, using parasite LDH activity as an index of growth. Test compounds present at 2uM.
Another assay deals with HepG2. Briefly: GSK_TCMDC: Percent inhibition of human HepG2 cell line. Test compounds present at 10uM.

Consider 27 molecules from ChEMBL document CHEMBL1157539, “Thousands of chemical starting points for antimalarial lead identification” (Nature, 2010).

As to `O=C(O)C(F)(F)F.Oc1ccc(CCNc2nc(NCc3cccc(OCc4cccc(F)c4)c3)nc(N3CCNCC3)n2)cc1`, the Inhibition stood at 86% in the assay on Plasmodium falciparum [1], 0% in the assay with Plasmodium falciparum [2] and 27% in the assay with HepG2.
In the same order, the values of `Fc1ccc2[nH]c(-c3ccc(-c4ccc(CNCC5CCCO5)cc4)cc3)nc2c1.O=C(O)C(F)(F)F` (stereo unspecified) are 100%, 100% and 26%.
For `CC(=O)c1ccc(-c2cccc3c(CC(=O)Nc4ccc5nccc(N6CCN(C)CC6)c5c4)cccc23)cc1` the same measures were 100%, 96% and 3%.
In the same order, the values of `Cc1cc(C(=O)CN2C(=O)NC3(CCOc4ccccc43)C2=O)c(C)n1Cc1ccc(F)cc1` (stereo unspecified) are 95%, 84% and 1%.
`COc1ccc(-c2cc(C(=O)Nc3ccc(CCCN(C)Cc4ccc(OC)c(OC)c4)cc3)c3ccccc3n2)cc1`: the Inhibition was determined as 92% with Plasmodium falciparum [1], 47% in the assay with Plasmodium falciparum [2] and 40% in the assay on HepG2.
For `CC(C)(C)c1ccc(C(=O)Nc2ccc(NC(=O)c3ccc([N+](=O)[O-])o3)cc2)cc1` the same measures were 81%, 4% and 0%.
For `Cc1cccc2nc(-c3cccc(-c4cccc(NC(=O)c5ccc(=O)[nH]n5)c4)c3)[nH]c12` the same measures were 100%, 32% and 10%.
In the same order, the values of `COc1ccc(-c2ccc(NC(=O)c3ccc(Cl)cc3)cc2)cc1CN(C)CCN(C)C.O=C(O)C(F)(F)F` are 97%, 61% and 37%.
Turning to `COc1ccc2nccc([C@@H](O)CN3CCC(NCc4cc5oc(=O)[nH]c5cc4Cl)CC3)c2c1.O=C(O)C(=O)O`, the Inhibition in the assay with Plasmodium falciparum [1] is 100%; in the assay on Plasmodium falciparum [2], 91%; with HepG2, 1%.
Regarding `COc1ccccc1CCNc1nc(C)cc(N[C@@H](CC(C)C)C(=O)NCCc2ccccc2)n1.O=C(O)C(F)(F)F`, the Inhibition amounted to 97% in the assay with Plasmodium falciparum [1], 81% in the assay on Plasmodium falciparum [2] and 12% with HepG2.
In the same order, the values of `Cc1nnc2c(NC(=O)NC3CCCC3)cc3cc(-c4ccc(CN(C)C)cc4)ccc3n12` are 100%, 37% and 100%.
For `Cc1cccc2nc(-c3ccc(-c4cccc(NC(=O)CCc5c[nH]cn5)c4)s3)[nH]c12` the same measures were 94%, 70% and 2%.
In the same order, the values of `CS(=O)(=O)c1ccc2[nH]c(-c3cc(-c4ccc(OCCN5CCOCC5)cc4)cnc3N)nc2c1.O=C(O)C(F)(F)F` are 100%, 99% and 43%.
As to `COc1ccc(O)c(C(=O)c2cc(C(=O)NC3CCCCC3)c(=O)n(C3CCCCC3)c2)c1`, the Inhibition in the assay with Plasmodium falciparum [1] stood at 99%; in the assay with Plasmodium falciparum [2], 62%; with HepG2 it was 8%.
For `Cl.Ic1cc(CNC2CCCCC2)ccc1OCc1cccc(COc2ccc(CNC3CCCCC3)cc2I)c1` the same measures were 93%, 34% and 0%.
In the same order, the values of `Br.CC(C)(C)c1ccc(OCCCON2C(N)=NC(N)=NC2(C)C)cc1` are 93%, 76% and 77%.
In the same order, the values of `COC(=O)c1sc2ccccc2c1NC(=O)c1ccc(C)c(C)c1` are 88%, 48% and 4%.
As to `CCn1ccc2c(N3CCCC3=O)cc(C(=O)N[C@@H](Cc3ccccc3)[C@H](O)CNCc3cccc(OC)c3)cc21`, the results for the Inhibition in the assay with Plasmodium falciparum [1], in the assay on Plasmodium falciparum [2] and in the assay with HepG2 were 94%, 92% and 4%, respectively.
For `Cl.O=c1nc(NCCCNCc2cc3c(Cl)cc(Cl)cc3[nH]2)[nH]c2ccsc12` the same measures were 96%, 11% and 62%.
For `COc1cccc(C(=O)Nc2sc3c(c2C(N)=O)CCCC3)c1OC`, the Inhibition in the assay with Plasmodium falciparum [1] was determined as 99%; with Plasmodium falciparum [2], 8%; in the assay on HepG2 it was 6%.
For `COc1cc(Cc2cnc(N)nc2N)ccc1OCc1ccc(F)c(F)c1` the same measures were 90%, 31% and 10%.
In the same order, the values of `CC(C)c1ccc(NC(=O)NC2CCN(CCCCCNC(=O)/C=C/c3ccc(Cl)c(Cl)c3)CC2)cc1` are 100%, 19% and 0%.
In the same order, the values of `CN(C)c1ccc(C=Cc2ccc3ccccc3n2)c(Cl)c1` are 94%, 95% and 59%.
Take `CCCCCCCN(CCCCCCC)CCCC(=O)Nc1ccnc2ccc(OC)cc12.O=C(O)C(=O)O`: the values for the Inhibition in the assay with Plasmodium falciparum [1], with Plasmodium falciparum [2] and in the assay with HepG2 were 100%, 98% and 43%, respectively.
In the same order, the values of `N#Cc1ccc(N2CCN(Cc3ccc(-c4ccc(-c5nc6cc(C(F)(F)F)ccc6[nH]5)cc4)cc3)CC2)nc1.O=C(O)C(F)(F)F` are 100%, 90% and 19%.
In the same order, the values of `CN1CC[C@@H](Oc2cc(CNC(=O)c3ccc(-c4ccc(Cl)cc4)s3)ccc2C(F)(F)F)C1.Cl` are 93%, 64% and 40%.
As to `CCOc1cc(C(=O)N[C@@H](Cc2ccccc2)[C@H](O)CNCc2cc(OC)cc(OC)c2)cc(N2CCCC2=O)c1.Cl`, the Inhibition with Plasmodium falciparum [1] turned out to be 94%; in the assay with Plasmodium falciparum [2], 63%; with HepG2 it was 0%.

As usually defined, the Inhibition is the change of the read-out against control, counted positive when it falls. Read a low Inhibition as a response near the control.
